The campaign covered roughly 190,000 compounds. About 1,300 (0.68%) were called active. Cut-off read from the data, not from the text of the source: active = inhibition above about 50%; inactive = the rest. The list comes from a sample in which actives are over-represented; it also holds similar structures and randomly drawn compounds.
Each molecule was assayed against Mannose-6-phosphate isomerase (Homo sapiens) (UniProt P34949) (assay: human PMI inhibitors, high substrate, primary screen, biochemical, fluorescence intensity, high mannose 6-phosphate (AID 1220)). Conditions: recombinant PMI enzyme, coupled fluorescence intensity; at 20 µM; active compounds read high.
Sequence of Mannose-6-phosphate isomerase (Homo sapiens) (P34949 whole entry, looked up): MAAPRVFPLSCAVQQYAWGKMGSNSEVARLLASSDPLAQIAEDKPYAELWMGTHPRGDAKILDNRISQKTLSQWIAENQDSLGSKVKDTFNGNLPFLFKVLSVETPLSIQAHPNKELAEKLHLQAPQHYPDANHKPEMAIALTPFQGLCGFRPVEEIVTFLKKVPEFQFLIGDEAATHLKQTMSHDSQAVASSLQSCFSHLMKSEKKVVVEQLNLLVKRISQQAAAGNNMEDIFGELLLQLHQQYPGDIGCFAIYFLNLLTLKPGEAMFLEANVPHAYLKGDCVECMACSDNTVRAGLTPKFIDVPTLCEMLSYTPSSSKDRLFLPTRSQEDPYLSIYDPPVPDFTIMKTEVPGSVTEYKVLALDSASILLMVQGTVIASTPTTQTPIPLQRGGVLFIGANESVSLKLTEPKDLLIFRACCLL

inhibition, active:
Cc1ccc(Cl)cc1-c1ccc(C=Nc2ccc(N3CCOCC3)cc2)o1 52.4%
CCN(CC)c1ccc(C=Nc2ccc(C)cc2)c(O)c1 57%
CCOC(=O)c1ccc(NC(=O)CSc2nnc(CNc3ccc(OC)cc3)n2C)cc1 53.5%

inhibition, inactive:
Cc1cnc(C(=O)N2CCCC(C(=O)c3ccc(C(C)(C)C)cc3)C2)cn1 (centres undefined) 5.6%
CCOC(=O)C(Cc1ccc(Cl)cc1Cl)c1ccno1 (centres undefined) 0.3%
CC(C)NC(=S)Nc1ccc2[nH]c(=O)[nH]c2c1 -22%
COC(=O)C1=C2SC(C)C(=O)N2C(N)=C(C#N)C1c1cc(OC)c(OC)c(OC)c1 (centres undefined) 24.2%
COC(=O)C1=C(C)OC(N)=C(C#N)C1c1ccccc1 (centres undefined) -8.8%
O=c1[nH]ncc(N2CCCCC2)c1Cl 12.3%
C=CCC1(O)C(=O)N2C(=C1C(=O)N1CCOCC1)c1ccccc1CC2(C)C (centres undefined) -1.7%
CCCN1CCCc2ccccc21 -58.9%
COc1ccc2c(c1)C1=NN(/C(C)=C/C(C)=O)C(c3cccc(F)c3)C1CC2 (centres undefined) 44.9%
CCOC(=O)c1cc2c(ccn2C)n1CC(=O)N(C)C 44.7%
Cc1cc(C)c(C(=O)/C=C/C=C/c2ccccc2)c(=O)[nH]1 22.8%
COc1ccc(NC(=O)CSCc2ccc(C)cc2)cc1 1.9%
Cc1ccc2cccc(OCC(=O)N3CC(C)CC(C)C3)c2n1 (centres undefined) 26.7%
CC1Oc2ccccc2N(CC(=O)NCc2cccs2)C1=O (centres undefined) 5.4%
O=C(c1cc(-c2ccco2)on1)N1CCOCC1 26.3%
CCCC12CN3CCN(CC(C3)/C1=N\NC(=O)c1ccccc1Cl)C2 -11.2%
OCc1nc2ccccc2n1CCCOc1ccccc1 -6.4%
CCCc1c(O)nc(SCC(=O)NCCc2ccc(OC)c(OC)c2)[nH]c1=O 6.4%
Nc1ccc2nc(C3CCCCC3)[nH]c2c1 32.3%
CCN1C(=O)/C(=C\N2CCCCCC2)SC1=S 7%
Cc1cc(=O)n2ccsc2n1 -2.4%
CCOC(=O)C1=C(CSc2nc(C)cc(C)c2C#N)OC(N)=C(C#N)C1c1ccccc1 (centres undefined) 47%
Cc1cc(C(=O)N/N=C/c2ccc3c(c2)OCO3)c(C)n1-c1ccc(F)cc1 -30.4%
O=C(N/N=C/c1cccc([N+](=O)[O-])c1)c1ccc(COc2ccccc2-c2ccccc2)cc1 0.3%
COc1cc(C(=O)Oc2cc(C)cc(C)c2)cc(OC)c1OC 9.6%
Fc1ccc(CNC(=S)Nc2ccc(OC(F)F)cc2)cc1 5.2%
